ATXN2 expr inh = ATXN2 expression inhibition; Potency, µM (series often up to 57 µM), inactives show at the highest dose activity change, negative = inhibition, actives largely listed as inhibitors; 0.72% of 360,000 active; AID 1745845; HEK-293 ATXN2-luciferase reporter, luminescence, 24 h; note: % is set by controls: 0 for no effect and ±100 for the full control effect; nearly all actives have a fitted effect of over 55% in size
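ATXN2-luciferase reporter cells (luciferase flanked by upstream and downstream ATXN2 gene portions) were treated 24 h at 37 °C with compounds at up to 57 uM. SteadyGlo luminescence gave expression; GF-AFC fluorescence gave viability.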
ATXN viability = cell viability loss in ATXN counter-screen; S2 cells (HEK-293 line with an ATXN2-luciferase reporter) viability, CellTiter-Fluor protease fluorescence, 24 h; Potency, µM (doses to about 56.7 µM), most hits filed as cytotoxic; 0.49% of 400,000 active; note: nearly all actives have a fitted effect of over 40% in size
A549 viability = A549 cytotoxicity, counter-screen for Nrf2 inhibitors; 0.16% of 390,000 active; A549 ARE-Fluc cells, CellTiter-Fluor viability, 18-24 h; Potency, µM (top dose mostly 46 µM), inactives show at the top dose activity change, negative = cytotoxicity, hits mostly inhibitors; note: % is set by controls: 0 for no effect and ±100 for the full control effect
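A549 ARE_Fluc cells in 5% FBS OPTI-MEM were exposed to compounds in concentration-response for 18-24 h at 37 deg C. Viability was read by CellTiter-Fluor fluorescence (Ex 405/Em 525) after 30 min, before the luciferase read.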
Nrf2 block = blocks Nrf2 signaling; A549 ARE-Fluc reporter, luciferase luminescence, 18-24 h; Potency, µM (titrated, usually from 46 µM), inactives show at the highest dose activity change, negative = inhibition, actives largely listed as inhibitors; 2.1% of 360,000 active; AID 504444; note: % is set by controls: 0 for no effect and ±100 for the full control effect; nearly all actives have a fitted effect of over 60% in size
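Nrf2 function is reported as luminescence of an ARE-controlled luciferase in A549 cells. Compounds were tested at several concentrations, and a CellTiter-Fluor read on the same wells flagged cytotoxicity.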
Nrf2 ARE act = activates Nrf2 signaling | 0.31% of 410,000 active | AREc32 ARE-luciferase reporter (MCF7-derived line), luminescence, 24 h | Potency, µM (titrated, usually from 46.1 µM), for the others: at the top dose activation, usual class: activators; note: % of control where 0% means no effect; nearly all actives have a fitted effect of over 65% in size
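Luciferase luminescence (Steady-Glo, 30 min at room temperature) served as the read-out of ARE activation in AREc32 cells treated with compounds for 24 hr at 37 deg C.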
Numbers without * were called inactive; [ ] = dose if it differs, or a comment. Most compounds without a hit are left out; they make up all but 2.9% or so of the library. Calls come from the whole dose curve; as a rule, active = well fitted curve in the direction sought with a large enough effect; inconclusive = small, poorly fitted or top-dose-only effect, or another doubt; inactive = no such curve, though single readings can be large; an effect the other way counts as inactive or inconclusive. Potency is the fitted concentration of half-maximal effect.

What do the screens show for `CN(C)S(=O)(=O)c1cccc(CSCc2cccc(S(=O)(=O)N(C)C)c2)c1`?
ATXN2 expr inh: inconclusive; ATXN viability: inactive; A549 viability: 6%; Nrf2 block: 6.5µM*; Nrf2 ARE act: 0%

Results for O=S(=O)(c1ccc(Cl)c(NC(=S)N/N=C/c2ccc(O)cc2)c1)N1CCOCC1 ?
ATXN2 expr inh: inconclusive; ATXN viability: inconclusive; A549 viability: -23%; Nrf2 block: 16µM*; Nrf2 ARE act: -3%

Results for N#Cc1ccccc1Sc1ccccc1C(=O)OCC(N)=O ?
ATXN viability: inactive; A549 viability: 0%; Nrf2 block: -5%; Nrf2 ARE act: -1%

What do the screens show for `O=C(CSc1nc(-c2ccccc2)[nH]c1-c1ccccc1)Nc1ccc2c(c1)OCO2`?
ATXN2 expr inh: 20µM*; ATXN viability: inconclusive; A549 viability: -28%; Nrf2 block: inconclusive; Nrf2 ARE act: -3%

Results for Nc1ccc2c(c1)CN1C(=O)c3ccccc3C1=N2 ?
ATXN2 expr inh: 13µM*; ATXN viability: inconclusive

How did Cc1ccc(NC(C)C(=O)N/N=C/c2ccc([N+](=O)[O-])s2)cc1 (stereo unspecified) do in these assays?
ATXN2 expr inh: 33%[11.3 µM]; ATXN viability: inactive; A549 viability: inconclusive; Nrf2 block: inconclusive; Nrf2 ARE act: 0%

How did Nc1nc(SCc2ccccc2Cl)nc2nc3c(cc12)CCCC3 do in these assays?
ATXN2 expr inh: -12%; ATXN viability: inactive; A549 viability: 3%; Nrf2 block: -20%; Nrf2 ARE act: -1%

What do the screens show for `Cc1cc(NC(=O)C2CCCN2C(=O)Nc2cccc(Cl)c2)ccc1-n1cnnn1` (stereo unspecified)?
ATXN2 expr inh: -29%[11.3 µM]; ATXN viability: inactive; A549 viability: -3%; Nrf2 block: 16µM*; Nrf2 ARE act: -1%

How did Cc1ccccc1OCC(=O)Nc1ccc(Cc2ccncc2)cc1 do in these assays?
ATXN2 expr inh: inconclusive; ATXN viability: inactive; A549 viability: 5%; Nrf2 block: 13µM*; Nrf2 ARE act: 0%

Results for COc1ccccc1C(=O)NCCC(=O)Nc1ccc(S(=O)(=O)Nc2ncccn2)cc1 ?
ATXN2 expr inh: 8%; ATXN viability: inactive; A549 viability: -3%; Nrf2 block: 2%; Nrf2 ARE act: -1%

How did Cc1ccccc1Nc1c(-c2ccccn2)nc2ccccn12 do in these assays?
ATXN viability: inconclusive; A549 viability: -19%; Nrf2 block: inconclusive; Nrf2 ARE act: 6%

How did CCCn1c(NC(=O)c2cccc(C)c2C)nc2ccccc21 do in these assays?
ATXN2 expr inh: -24%; ATXN viability: inconclusive; A549 viability: -17%; Nrf2 block: inconclusive; Nrf2 ARE act: 3%

What do the screens show for `COC(=O)c1ccc(Cn2cnc3c(cnn3-c3ccc(F)cc3)c2=O)o1`?
ATXN2 expr inh: 9%; ATXN viability: inactive; A549 viability: -1%; Nrf2 block: 2%; Nrf2 ARE act: 0%

How did O=C(Nc1cccnc1)c1ccc(COc2ccccc2Br)cc1 do in these assays?
ATXN viability: inconclusive; A549 viability: -27%; Nrf2 block: 13µM*; Nrf2 ARE act: 0%

How did Cc1ccc(N(Cc2ccccc2)C(=O)c2ccc(S(=O)(=O)N3CCOCC3)cc2)cc1 do in these assays?
ATXN2 expr inh: 6%; ATXN viability: inactive; A549 viability: 0%; Nrf2 block: 1%; Nrf2 ARE act: 0%

What do the screens show for `O=C1COc2ccc(C(=O)COC(=O)c3ccco3)cc2N1`?
ATXN2 expr inh: 4%; ATXN viability: inactive; A549 viability: 1%; Nrf2 block: 9%; Nrf2 ARE act: 0%

What do the screens show for `O=C1NC(=S)N/C1=C/c1ccc2c(c1)OCO2`?
ATXN viability: inactive; A549 viability: inconclusive; Nrf2 block: 13µM*; Nrf2 ARE act: -1%

What do the screens show for `CC(C)c1ccc(Cn2ccc3c4c(N)nc(NC5CC5)nc4ccc32)cc1`?
ATXN2 expr inh: 24µM*
